Assay results: article PMC5540273 (PLoS ONE, 2017)
Where two headings read alike, the source gives them in different places.

Experiments:
[1] = test system: ADCK4; conditions: concentration: 1 μM, replicates: in singlicate; n = 1
[2] = test system: AKT1; conditions: concentration: 1 μM, replicates: in singlicate; n = 1
[3] = test system: AKT2; conditions: n = 1
[4] = test system: AKT3; conditions: concentration: 1 μM, replicates: in singlicate; n = 1
[5] = test system: ALK; conditions: concentration: 1 μM, replicates: in singlicate; n = 1
[6] = test system: T1, AMPK-alpha1; conditions: concentration: 1 μM, replicates: in singlicate; n = 1
T1 construct: gene PRKAA1

[7] = test system: T2, AMPK-alpha2; conditions: concentration: 1 μM, replicates: in singlicate; n = 1
T2 construct: gene PRKAA2

[8] = test system: ANKK1; conditions: concentration: 1 μM, replicates: in singlicate; n = 1
[9] = test system: T3, ARK5; conditions: concentration: 1 μM, replicates: in singlicate; n = 1
T3 construct: gene NUAK1

[10] = test system: T4, ASK1; conditions: concentration: 1 μM, replicates: in singlicate; n = 1
T4 construct: gene MAP3K5

[11] = concentration: 1 μM, replicates: in singlicate
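Also: KINOMEscan kinase panel screen.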

Row | Compound | %Inh [1] [%] | %Inh [2] [%] | %Inh [3, 11] [%] | %Inh [4] [%] | %Inh [5] [%] | %Inh [6] [%] | %Inh [7] [%] | %Inh [8] [%] | %Inh [9] [%] | %Inh [10] [%] | %Inh ([3]; 1 µM) [%]
1 | c1ccc(-c2cnc3nccnn23)cc1 [AH20685] | 17 | 0 | 0 | 0 | 20 | 0 | 0 | 0 | 0 | 0 | –
2 | CCn1c(-c2nonc2N)nc2c(C#CC(C)(C)O)ncc(OCCCCN)c21.O=C(O)C(F)(F)F.O=C(O)C(F)(F)F [GSK507274] | 13 | 93.5 | – | 72 | 28 | 1 | 0 | 0 | 50 | 0 | 99.1
3 | Cc1ccc(C(=O)Nc2ccc(Nc3ccnc4cc(-c5nccs5)ccc34)cc2O)cc1.Cl [GW494702] | 34 | 12 | 6 | 0 | 0 | 20 | 0 | 21 | 14 | 9 | –
4 | COc1cc(Nc2nccc(-c3c(-c4cccc(NC(=O)c5c(F)cccc5F)c4)nn4ccccc34)n2)cc(OC)c1OC [GSK323521] | 0 | 8 | 0 | 5 | 14 | 20 | 23 | 13 | 8 | 5 | –
5 | CC(C)c1nc(-c2cccc(NS(=O)(=O)c3c(F)cccc3F)c2F)c(-c2ccnc(Nc3ccc(N4CCOCC4)nc3)n2)s1 [GSK2008607] | 100 | 0 | 0 | 0 | 28 | 97 | 98.8 | 29 | 0 | 0 | –
6 | Cc1cccc(NC(=O)Nc2ccc(Oc3ncnc4ccn(C)c34)cc2)c1 | 0 | 0 | 0 | 0 | 0 | 9 | 0 | 0 | 0 | 0 | –
7 | Cl.Cl.NCC(NC(=O)c1cc(-c2ccccc2)c(-c2ccnc3[nH]ccc23)s1)c1ccccc1 (stereo not shown) [GSK1321561] | 89 | 57 | 0 | 80 | 27 | 5 | 0 | 0 | 16 | 0 | –
8 | Cc1ccc(C)c(NC(=O)NC2CCN(c3ccnc(Nc4ccc(F)cc4)n3)C2)c1 (stereo not shown) [GSK1379720] | 48 | 0 | 19 | 0 | 28 | 7 | 0 | 0 | 0 | 0 | –
9 | O=C(Nc1ccccc1F)NC1CCN(c2ccnc(Nc3ccc(F)cc3)n2)CC1 [GSK1379800] | 64 | 0 | 11 | 0 | 17 | 14 | 0 | 1 | 0 | 4 | –
10 | O=C(O)C(F)(F)F.O=C(O)C(F)(F)F.O=c1[nH]ccc2nc(N[C@@H]3CCCNC3)nc(Nc3ccc(S(=O)(=O)N4CCOCC4)cc3)c12 [GSK2177277] | 0 | 0 | 0 | 0 | 97.4 | 97.6 | 98.1 | 98.1 | 100 | 0 | –
